Source: the supplement of paper PMC10849652
About 8,800 targets were measured; listed, in parts, are those with a hit and a random draw of the rest. About 0.5% of all pairs of compound and target were hits. Values without a mark were called inactive.

Key:
Assay in all cases: log2 fold change, soluble protein after heating vs DMSO (PISA); higher = thermal stabilisation; K562 lysate, 10 uM; active = over 0.2 and 3.5 SD of the protein, either way, in both replicates (recomputed)
[1] = compound: CN1CC[C@H](c2c(O)cc(O)c3c(=O)cc(-c4ccccc4Cl)oc23)[C@H](O)C1 [alvocidib]
Outline: (§1)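 Following dounce homogenisation of K562 pellets in PBS pH 7.4 with 1 mM MgCl2, crude extract at 1 mg/mL protein was incubated for 30 min with 10 μM compound. Aliquots were then heated for 3 min over 48°C-58°C and pooled, NP-40 was added to 0.5% at 4°C, and soluble protein was recovered as the supernatant at 21,000xg for 90 min. Channel-sum-equalised TMTpro 16plex LC-MS/MS quantified this protein. Each value, from duplicates, is a log-two fold change in thermal stability relative to solvent controls.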

[2] = compound: CN1CCc2c(c3ccccc3n2Cc2ccc(C(=O)NO)cc2)C1 [Tubastatin A]
Outline: as §1

[3] = compound: CNC(=O)C1=CC=CC=C1NC2=NC(=NC=C2Cl)NC3=C(C=C(C=C3)N4CCOCC4)OC
Outline: as §1

[4] = compound: CNC(=O)c1ccc(Nc2ncc(C(F)(F)F)c(NCc3nccnc3N(C)S(C)(=O)=O)n2)cc1 [defactinib]
Outline: as §1

[5] = compound: CNc1nc(-c2ccc3c(N)n[nH]c3c2)cc(N2C[C@@H](C(=O)NC3CCCCC3)CC[C@H]2C)n1
Outline: as §1

[6] = compound: COC(=O)N[C@@H](C)CNc1nccc(-c2cn(C(C)C)nc2-c2cc(Cl)cc(NS(C)(=O)=O)c2F)n1 [encorafenib]
Outline: as §1

[7] = compound: COC(=O)[C@H](CCSC)NC(=O)C1=C(C=C(C=C1)NC[C@H](CS)N)C2=CC=CC=C2
Outline: as §1

[8] = compound: COc1cc(Nc2ncc3c(n2)-c2ccc(Cl)cc2C(c2c(F)cccc2OC)=NC3)ccc1C(=O)O [alisertib]
Outline: as §1

[9] = compound: COc1cc2nc(-c3cc(F)ccc3O)nc(N[C@@H]3CNC[C@H]3C(C)(C)O)c2cc1OC
Outline: as §1

[10] = compound: COc1cc2ncnc(Nc3ccc(F)c(Cl)c3)c2cc1OCCCN1CCOCC1 [gefitinib]
Outline: as §1

Sequence of UniProt P54278 (P54278 whole entry, looked up): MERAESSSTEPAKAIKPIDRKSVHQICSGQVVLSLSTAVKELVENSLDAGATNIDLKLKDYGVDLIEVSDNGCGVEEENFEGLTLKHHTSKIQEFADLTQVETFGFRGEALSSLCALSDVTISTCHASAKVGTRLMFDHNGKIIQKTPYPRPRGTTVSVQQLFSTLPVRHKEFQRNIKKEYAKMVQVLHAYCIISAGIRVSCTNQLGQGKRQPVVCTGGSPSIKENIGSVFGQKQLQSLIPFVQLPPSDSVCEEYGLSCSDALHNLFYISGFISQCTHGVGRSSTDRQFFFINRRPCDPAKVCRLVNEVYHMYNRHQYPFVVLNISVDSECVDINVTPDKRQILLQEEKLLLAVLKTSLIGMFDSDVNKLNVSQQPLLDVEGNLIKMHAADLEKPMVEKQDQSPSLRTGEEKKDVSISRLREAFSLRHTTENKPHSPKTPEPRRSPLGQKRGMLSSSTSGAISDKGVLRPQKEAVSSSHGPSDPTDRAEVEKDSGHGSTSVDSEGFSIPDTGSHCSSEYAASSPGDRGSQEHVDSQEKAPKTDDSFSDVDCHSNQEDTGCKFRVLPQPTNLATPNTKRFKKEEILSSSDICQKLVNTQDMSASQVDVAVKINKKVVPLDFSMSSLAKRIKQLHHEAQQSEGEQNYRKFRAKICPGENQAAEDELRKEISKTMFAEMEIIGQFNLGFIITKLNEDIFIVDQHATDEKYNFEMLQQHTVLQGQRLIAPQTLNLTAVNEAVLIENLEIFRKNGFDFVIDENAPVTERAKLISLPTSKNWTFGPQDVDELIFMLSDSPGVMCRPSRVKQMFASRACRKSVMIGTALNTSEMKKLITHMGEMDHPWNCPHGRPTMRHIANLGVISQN
Sequence of UniProt O75334 (O75334 whole entry, looked up): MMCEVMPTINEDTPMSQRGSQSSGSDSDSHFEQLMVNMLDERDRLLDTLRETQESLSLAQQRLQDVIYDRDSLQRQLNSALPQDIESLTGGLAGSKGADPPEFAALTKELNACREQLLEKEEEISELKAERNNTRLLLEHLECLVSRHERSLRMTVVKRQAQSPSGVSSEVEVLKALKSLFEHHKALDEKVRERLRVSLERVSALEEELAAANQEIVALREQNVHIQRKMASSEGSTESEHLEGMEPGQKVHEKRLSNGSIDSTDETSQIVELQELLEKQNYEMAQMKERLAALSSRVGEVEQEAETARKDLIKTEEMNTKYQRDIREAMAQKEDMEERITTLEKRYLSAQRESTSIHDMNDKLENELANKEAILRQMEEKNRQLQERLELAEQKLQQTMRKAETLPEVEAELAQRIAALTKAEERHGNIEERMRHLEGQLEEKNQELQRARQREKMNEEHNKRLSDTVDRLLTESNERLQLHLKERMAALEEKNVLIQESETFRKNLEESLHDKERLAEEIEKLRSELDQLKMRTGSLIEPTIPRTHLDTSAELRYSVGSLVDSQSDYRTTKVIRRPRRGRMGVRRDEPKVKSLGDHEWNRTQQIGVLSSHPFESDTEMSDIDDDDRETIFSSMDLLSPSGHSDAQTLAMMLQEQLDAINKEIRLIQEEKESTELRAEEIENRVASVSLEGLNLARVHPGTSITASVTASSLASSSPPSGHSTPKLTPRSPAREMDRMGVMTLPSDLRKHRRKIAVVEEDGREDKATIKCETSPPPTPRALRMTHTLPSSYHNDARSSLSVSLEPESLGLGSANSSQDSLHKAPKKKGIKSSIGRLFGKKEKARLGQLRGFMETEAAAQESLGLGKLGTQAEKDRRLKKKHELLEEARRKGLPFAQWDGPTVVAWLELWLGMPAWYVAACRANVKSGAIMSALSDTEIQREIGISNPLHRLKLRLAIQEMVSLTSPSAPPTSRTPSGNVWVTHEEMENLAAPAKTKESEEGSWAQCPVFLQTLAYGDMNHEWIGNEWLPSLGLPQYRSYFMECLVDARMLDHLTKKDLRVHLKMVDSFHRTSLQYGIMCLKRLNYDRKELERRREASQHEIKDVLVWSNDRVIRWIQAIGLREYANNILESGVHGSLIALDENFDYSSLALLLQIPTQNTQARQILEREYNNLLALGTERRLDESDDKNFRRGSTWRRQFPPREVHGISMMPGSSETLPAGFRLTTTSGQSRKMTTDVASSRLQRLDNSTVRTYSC
Sequence of UniProt Q9UBV8 (Q9UBV8 whole entry, looked up): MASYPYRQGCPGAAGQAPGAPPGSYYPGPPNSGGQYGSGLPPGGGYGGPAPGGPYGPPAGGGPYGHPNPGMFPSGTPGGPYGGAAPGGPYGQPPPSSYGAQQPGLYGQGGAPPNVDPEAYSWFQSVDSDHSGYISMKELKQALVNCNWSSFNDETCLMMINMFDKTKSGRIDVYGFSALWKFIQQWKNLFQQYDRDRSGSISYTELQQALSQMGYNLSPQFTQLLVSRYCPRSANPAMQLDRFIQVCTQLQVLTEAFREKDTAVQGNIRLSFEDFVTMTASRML
Sequence of UniProt Q8N8N7 (Q8N8N7 whole entry, looked up): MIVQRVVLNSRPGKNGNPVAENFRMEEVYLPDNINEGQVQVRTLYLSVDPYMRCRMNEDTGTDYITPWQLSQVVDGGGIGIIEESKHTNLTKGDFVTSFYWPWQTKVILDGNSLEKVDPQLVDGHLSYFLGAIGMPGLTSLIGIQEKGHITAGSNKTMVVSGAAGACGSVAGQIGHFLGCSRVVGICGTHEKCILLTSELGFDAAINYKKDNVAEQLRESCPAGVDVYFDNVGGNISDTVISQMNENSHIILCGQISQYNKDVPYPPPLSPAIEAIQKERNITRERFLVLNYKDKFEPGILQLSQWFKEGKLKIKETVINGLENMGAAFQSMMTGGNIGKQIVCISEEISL
Sequence of UniProt Q13492 (Q13492 whole entry, looked up): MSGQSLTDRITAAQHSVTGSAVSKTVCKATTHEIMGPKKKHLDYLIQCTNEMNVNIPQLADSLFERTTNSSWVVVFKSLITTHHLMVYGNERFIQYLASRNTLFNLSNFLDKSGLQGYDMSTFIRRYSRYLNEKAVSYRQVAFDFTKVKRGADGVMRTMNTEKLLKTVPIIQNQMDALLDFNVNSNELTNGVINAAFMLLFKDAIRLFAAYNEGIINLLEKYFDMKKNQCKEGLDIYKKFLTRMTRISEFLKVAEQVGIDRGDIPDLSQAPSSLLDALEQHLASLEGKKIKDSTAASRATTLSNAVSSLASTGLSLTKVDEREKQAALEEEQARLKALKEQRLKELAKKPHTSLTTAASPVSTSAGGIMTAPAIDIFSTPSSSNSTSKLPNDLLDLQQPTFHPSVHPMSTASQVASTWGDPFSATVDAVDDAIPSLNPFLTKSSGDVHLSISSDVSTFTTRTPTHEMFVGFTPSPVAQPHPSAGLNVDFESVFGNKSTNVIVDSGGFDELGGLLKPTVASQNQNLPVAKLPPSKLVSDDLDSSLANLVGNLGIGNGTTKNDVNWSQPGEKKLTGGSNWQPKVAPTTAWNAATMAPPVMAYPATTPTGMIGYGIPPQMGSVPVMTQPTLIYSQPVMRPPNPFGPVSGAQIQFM
Sequence of UniProt Q10713 (Q10713 whole entry, looked up): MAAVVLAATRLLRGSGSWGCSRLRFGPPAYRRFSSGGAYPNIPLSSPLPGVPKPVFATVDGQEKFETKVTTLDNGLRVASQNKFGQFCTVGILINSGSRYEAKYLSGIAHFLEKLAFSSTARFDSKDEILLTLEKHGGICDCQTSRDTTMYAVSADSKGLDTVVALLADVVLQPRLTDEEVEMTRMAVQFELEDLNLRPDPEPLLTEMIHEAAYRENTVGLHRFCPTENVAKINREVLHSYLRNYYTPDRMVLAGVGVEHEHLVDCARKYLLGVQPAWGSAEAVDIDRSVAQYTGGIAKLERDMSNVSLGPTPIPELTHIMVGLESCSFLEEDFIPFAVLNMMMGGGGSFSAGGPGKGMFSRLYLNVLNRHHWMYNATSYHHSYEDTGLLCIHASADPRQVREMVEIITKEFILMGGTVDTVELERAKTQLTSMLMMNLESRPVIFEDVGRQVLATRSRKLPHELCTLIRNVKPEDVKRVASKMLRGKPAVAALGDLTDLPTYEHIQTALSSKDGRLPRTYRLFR
Sequence of UniProt P48426 (P48426 whole entry, looked up): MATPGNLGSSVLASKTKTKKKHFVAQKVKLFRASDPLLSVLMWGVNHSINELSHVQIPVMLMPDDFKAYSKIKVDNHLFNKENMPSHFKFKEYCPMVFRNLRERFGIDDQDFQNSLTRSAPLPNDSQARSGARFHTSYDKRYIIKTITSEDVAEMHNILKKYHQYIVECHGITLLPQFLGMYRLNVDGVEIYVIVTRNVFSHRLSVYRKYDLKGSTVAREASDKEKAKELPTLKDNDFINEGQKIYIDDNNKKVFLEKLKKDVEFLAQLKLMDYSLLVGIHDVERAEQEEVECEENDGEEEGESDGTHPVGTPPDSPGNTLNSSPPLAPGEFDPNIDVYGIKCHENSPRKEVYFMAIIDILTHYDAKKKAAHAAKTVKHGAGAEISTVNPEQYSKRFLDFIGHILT

| Target | log2 fold change [1] | log2 fold change [2] | log2 fold change [3] | log2 fold change [4] | log2 fold change [5] | log2 fold change [6] | log2 fold change [7] | log2 fold change [8] | log2 fold change [9] | log2 fold change [10] |
| --- | --- | --- | --- | --- | --- | --- | --- | --- | --- | --- |
| PICALM (UniProt Q13492) | -0.021 | 0.029 | -0.032 | -0.037 | -0.033 | 0.042 | 0.014 | 0.008 | 0.017 | 0.008 |
| PCF11 (UniProt O94913) | -0.018 | -0.12 | 0.002 | 0.041 | 0.078 | 0.036 | -0.021 | 0.009 | 0.042 | 0.002 |
| PLK1 (UniProt P53350) | 0.059 | -0.108 | -0.347 (active) | -0.268 | 0.006 | 0.097 | -0.034 | -0.003 | -0.023 | 0.003 |
| PWP1 (UniProt Q13610) | 0.063 | -0.017 | -0.012 | 0.002 | -0.046 | 0.046 | -0.013 | -0.014 | 0.008 | -0.017 |
| PPP2R3C (UniProt Q969Q6) | -0.018 | -0.145 | -0.046 | 0.072 | 0.081 | 0.105 | 0.013 | 0.069 | -0.23 | 0.105 |
| PMS2 (UniProt P54278) | -0.001 | -0.129 | 0.03 | 0.021 | 0.103 | 0.038 | 0.089 | 0.009 | 0.02 | 0.024 |
| PRMT7 (UniProt Q9NVM4) | 0.017 | -0.069 | 0.024 | -0.047 | 0.002 | 0.012 | 0.286 (active) | -0.015 | 0.007 | 0 |
| PDAP1 (UniProt Q13442) | -0.074 | 0.063 | 0.004 | -0.012 | 0.109 | -0.038 | -0.017 | 0.006 | 0.018 | -0.029 |
| PI4K2A (UniProt Q9BTU6) | -0.006 | -0.037 | 0.021 | -0.023 | 0.012 | 0.022 | -0.092 | -0.008 | -0.056 | 0.021 |
| PHLDB1 (UniProt Q86UU1) | -0.067 | -0.1 | -0.031 | 0.023 | 0.049 | -0.041 | -0.05 | 0.009 | -0.037 | 0.017 |
| PEF1 (UniProt Q9UBV8) | 0.027 | 0.097 | 0.029 | 0.087 | 0.029 | 0.039 | -0.034 | -0.017 | 0.029 | -0.02 |
| PUM1 isoform 3 (UniProt Q14671) | 0.02 | -0.033 | -0.017 | 0.017 | -0.023 | 0.008 | 0 | 0.031 | 0.017 | -0.014 |
| PFKP (UniProt Q01813) | 0.019 | 0.031 | 0.029 | -0.009 | -0.016 | -0.041 | -0.001 | -0.004 | 0.009 | -0.006 |
| PRKACB isoform 2 (UniProt P22694) | 0.006 | 0.003 | 0.011 | 0.117 | 0.118 | -0.018 | -0.05 | 0 | 0.51 (active) | 0.006 |
| PLIN2 (UniProt Q99541) | -0.008 | -0.107 | -0.014 | 0.049 | 0.002 | 0.061 | -0.107 | 0.044 | -0.071 | 0.104 |
| PTGR2 (UniProt Q8N8N7) | 0.018 | -0.023 | 0.02 | 0.018 | -0.021 | -0.043 | 0.694 (active) | 0.014 | 0.004 | -0.007 |
| POLR2B (UniProt P30876) | -0.008 | -0.092 | 0.057 | 0.004 | -0.026 | 0.022 | 0.121 | 0.002 | -0.018 | 0.012 |
| PIP4K2A (UniProt P48426) | 0.279 (active) | -0.048 | 0.006 | 0.065 | -0.035 | 0.141 | -0.071 | 0.01 | 0.005 | 0.037 |
| PMPCA (UniProt Q10713) | -0.006 | 0.049 | -0.045 | 0.004 | -0.004 | 0.001 | 0.04 | -0.03 | 0.003 | -0.02 |
| PPFIA2 (UniProt O75334) | -0.107 | 0.021 | 0.022 | -0.011 | -0.026 | -0.082 | -0.029 | -0.007 | 0.012 | 0.057 |
| PRKCA (UniProt P17252) | 0.034 | -0.005 | -0.027 | 0.032 | -0.041 | 0.048 | -0.041 | -0.031 | 0.133 | -0.038 |
| PPP2CA (UniProt P67775) | -0.062 | -0.018 | 0.026 | -0.064 | -0.019 | 0.128 | -0.374 (active) | -0.016 | -0.013 | -0.009 |
| PPP2R5C isoform 4 (UniProt Q13362) | 0.059 | -0.014 | -0.022 | -0.01 | -0.08 | -0.03 | -0.047 | -0.036 | 0.009 | -0.007 |
| PRKD2 isoform 3 (UniProt Q9BZL6) | 0.01 | -0.145 | -0.125 | 0.24 | 0.024 | 0.091 | -0.001 | -0.028 | 0.238 | -0.165 |
| PDCD10 (UniProt Q9BUL8) | -0.053 | -0.002 | 0.013 | 0.029 | -0.005 | -0.019 | 0.034 | 0.01 | 0.05 | -0.025 |
| PCBP2 isoform 3 (UniProt Q15366) | 0.038 | -0.074 | 0.017 | 0.006 | -0.075 | 0.049 | -0.048 | -0.001 | -0.006 | -0.009 |
| PHKB isoform 3 (UniProt Q93100) | 0.04 | -0.099 | 0.223 | -0.006 | -0.018 | -0.019 | 0.015 | 0.006 | 0.107 | 0.03 |
| PTPN6 isoform 4 (UniProt P29350) | -0.12 | -0.185 | 0.037 | -0.015 | -0.008 | 0.028 | 0.261 | -0.218 | -0.034 | 0.045 |
| PLEKHF1 (UniProt Q96S99) | -0.001 | -0.051 | 0.058 | -0.007 | -0.033 | -0.025 | -0.009 | -0.008 | -0.001 | 0.007 |
